Menin-MLL FL inh – menin-MLL binding inhibition, fluorescein peptide; Fluorescence polarization, fluorescein-MLL peptide displacement from menin; FP activity change, % at 61.4 µM; 290,000 tested, under 10 active; active = well fitted curve in the direction sought with a large enough effect in the polarisation, not every such curve was filed as active; inconclusive = small, poorly fitted or top-dose-only effect, or effect the other way, or a change in a side signal; inactive = no such curve, though single readings can be large or run the other way; the % refers to the polarisation; note: % of control where 0% means no effect
ASM inhibitor – inhibitors of human secretory acid sphingomyelinase; P17405; placental ASM, HMU-PC fluorogenic substrate, 60 min; Potency, µM (series often up to 57.5 µM), without a hit: at the top dose activity change, negative = inhibition, usual class: inhibitors; hit rate 0.006% among 340,000; AID 504937; active = well fitted inhibition curve with a large enough effect; inconclusive = small, poorly fitted or top-dose-only effect; inactive = no such curve, though single readings can be large or run the other way; note: potency is the fitted concentration of half-maximal effect
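Human placenta-derived ASM preincubated with compound 10 min at room temperature, then reacted with 9 uM (final) fluorogenic HMU-PC substrate for 60 min at 37 C. Stop solution raises pH to 10; fluorescence read at Ex 386/Em 447 nm.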
MLL CXXC-DNA inh – blocks binding of human MLL CXXC domain to DNA. MLL-CXXC / FITC-HOXA9 DNA fluorescence polarization. Potency, µM (titrated, usually from 115 µM), inactives show at the top dose activity change, negative = inhibition, usual class: inhibitors. hit rate 0.037% among 290,000; active = well fitted inhibition curve with a large enough effect in the polarisation, with a control signal flat, not every such curve was filed as active; inconclusive = small, poorly fitted or top-dose-only effect, or effect the other way, or a change in a side signal; inactive = no such curve, though single readings can be large or run the other way; the % refers to the polarisation; note: potency is the fitted concentration of half-maximal effect
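Fluorescence polarization: 7 uM MLL-CXXC (stock) preincubated 5 min with compounds, then 50 nM fluorescein-HOX-A9 DNA (stock) added; 30 min ambient. Buffer 50 mM Tris-HCl pH 7.5, 50 mM NaCl, 1 mM DTT, 0.05% BSA.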
MBNL1-CUG inh – MBNL1-poly(CUG) RNA binding inhibition; TR-FRET MBNL1-His/biotin-(CUG)12 binding, 665/545 ratio; hit rate 0.036% among 280,000; Q9NR56; Potency, µM (doses to about 57.5 µM), without a hit: at the top dose activity change, negative = inhibition, hits mostly inhibitors; active = well fitted inhibition curve with a large enough effect in the signal ratio, with a control signal flat, not every such curve was filed as active; inconclusive = small, poorly fitted or top-dose-only effect, or effect the other way, or a change in a side signal; inactive = no such curve, though single readings can be large or run the other way; the % refers to the signal ratio; note: potency is the fitted concentration of half-maximal effect; % is set by controls: 0 for no effect and ±100 for the full control effect
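Ratiometric TR-FRET (665 over 545 nm, excitation 340 nm) tracks disruption of MBNL1-His/biotin-(CUG)12 complex after 60 min at room temperature, with compounds at 92 nM to 58 uM final.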
pAkt inh – Akt phosphorylation inhibition. Neuro2A IGF-stimulated pAkt S473 HTRF, 20 min; stronger effect = lower value. activity change, % for hits at 50 µM. hit rate 0.32% among 360,000. AID 651550; in the data active = activity change below about -80%; inconclusive = mostly about -51% to -80%; note: % is set by controls: 0 for no effect and ±100 for the full control effect
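Neuro2A cells in DMEM with 0.5% FBS, overnight at 37 deg C, given compound at single 50 µM final, then IGF (6 nM final) for 20 min at 37 deg C. Lysed; phospho-Akt Ser473 by HTRF after 24 h, 665/615 ratio.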
Menin-MLL TR inh – inhibitors of human menin-MLL interaction, mutant MLL peptide | O00255 | Menin + Texas Red MLL mutant peptide, fluorescence polarization | Potency, µM (series often up to 61.6 µM), without a hit: at the highest dose FP activity change, negative = inhibition, most hits filed as inhibitors | hit rate 0.23% among 270,000 | AID 1768; active = well fitted inhibition curve with a large enough effect in the polarisation, with a control signal flat, not every such curve was filed as active; inconclusive = small, poorly fitted or top-dose-only effect, or effect the other way, or a change in a side signal; inactive = no such curve, though single readings can be large or run the other way; the % refers to the polarisation; note: potency is the fitted concentration of half-maximal effect; % of control where 0% means no effect
Target sequence (O00255 whole entry, looked up): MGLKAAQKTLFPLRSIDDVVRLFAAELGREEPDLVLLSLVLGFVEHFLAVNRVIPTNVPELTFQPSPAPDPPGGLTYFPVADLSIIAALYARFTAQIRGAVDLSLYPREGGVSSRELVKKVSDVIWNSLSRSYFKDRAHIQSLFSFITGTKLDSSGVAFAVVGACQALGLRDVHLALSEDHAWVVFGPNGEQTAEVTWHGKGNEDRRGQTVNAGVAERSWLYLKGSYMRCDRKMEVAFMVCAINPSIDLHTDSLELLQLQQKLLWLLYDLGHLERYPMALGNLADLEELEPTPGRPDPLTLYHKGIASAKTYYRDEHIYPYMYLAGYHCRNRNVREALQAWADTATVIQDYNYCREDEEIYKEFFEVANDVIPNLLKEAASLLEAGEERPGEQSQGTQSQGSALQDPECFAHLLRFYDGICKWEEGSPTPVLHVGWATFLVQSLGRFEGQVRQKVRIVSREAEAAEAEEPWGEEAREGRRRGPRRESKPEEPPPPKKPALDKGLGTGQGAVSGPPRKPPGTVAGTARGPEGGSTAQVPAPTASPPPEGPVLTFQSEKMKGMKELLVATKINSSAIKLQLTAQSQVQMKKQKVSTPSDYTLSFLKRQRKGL
Numbers without * were called inactive; i = inactive; ? = inconclusive; nt = no result given; ! = repeats disagree; [ ] = remark or other dose. A selection: hits, their analogues and other compounds. The true share with any hit is near 0.45%.

SMILES | Menin-MLL FL inh | ASM inhibitor | MLL CXXC-DNA inh | MBNL1-CUG inh | pAkt inh | Menin-MLL TR inh
CN(C1=NS(=O)(=O)c2ccccc21)c1ccc(OC(=O)c2ccccc2F)cc1 | nt | nt | nt | nt | i | nt
FC(F)(F)c1cnc(N2CCC(=NOCc3ccc(Cl)cc3)CC2)c(Cl)c1 | 4 | -1% | -7% | -1% | i | 11%
O=C(Nc1c2c(nn1-c1ccccc1)CS(=O)(=O)C2)c1ccco1 | nt | 4% | -5% | -4% | i | nt
CC1=C(C(=O)OCc2ccccc2)C(C2CCCCC2)NC(=O)N1CCCCCC(=O)O (stereo not drawn) | 1 | nt | nt | nt | nt | -1%
O=C(Nc1ccc(Cl)cc1)Nc1nnc(CSCc2ccc(Cl)cc2)s1 | 0 | -2% | -19% | 0% | i | 7.9µM*
COc1ccccc1OCCn1cc(C#N)c2ccccc21 | 0 | -2% | -1% | 16% | i | 0%
Cc1noc(NS(=O)(=O)c2ccc(NC(=O)Nc3ccc(Cl)c(Cl)c3)cc2)c1C | 2 | -13% | 1% | 6% | -107%* | ?
COc1ccc(C2=NNC(c3cc(Cl)cc4c3OCOC4)C2)c(O)c1 (stereo not drawn) | 2 | nt | 29% | 2% | nt | -18%
O=C1CCCN1CCCNc1nc2c(S(=O)(=O)c3ccc(Br)cc3)nnn2c2ccccc12 | nt | -2% | -1% | -3% | i | nt
Cc1cccc(C)c1NC(=O)CSc1nc(C)c(CC(=O)c2ccc(Br)cc2)c(C)c1C#N | 0 | -3% | ? | 50% | -102%* | -23%
Clc1ccccc1Sc1cnc2ccccc2n1 | 2 | -10% | 6% | 29% | -91%* | 7%
CCOC(=O)c1sc2ncnc(NCc3ccco3)c2c1C | 15 | -6% | -2% | 51% | -112%* | 6%
O=C1NCCCC1C(=O)Nc1cccc(C(F)(F)F)c1 (stereo not drawn) | -2 | 3% | -3% | -10% | -102%* | 13%
COc1ccc(OC)c2sc(NC(=O)c3ccc(S(=O)(=O)N4CCOCC4)cc3)nc12 | 0 | 2% | 10% | 6% | i | 18µM*
CC1NC(=O)NC1CCCCCC(=O)Nc1ccc(F)cc1 (stereo not drawn) | 1 | -1% | 3% | 0.1µM* | i | 6%
CCOc1ccccc1-c1nc(-c2cc3ccc(C)cc3[nH]c2=O)no1 | 3 | 82% | 28% | -7% | i | 0%
COC(=O)CCCCC1SCC2NC(=O)NC21O (stereo not drawn) | -1 | 5% | 3% | 0.71µM* | i | 1%
COC(=O)Nc1nc(C)c(C(=O)N(C)C)s1 | 3 | 0% | -1% | -1% | -127%* | 0%
O=C(Nc1ccc(Cl)c(Cl)c1)Nc1nnc(CC2=CCCCC2)s1 | 1 | 3% | -1% | -10% | i | 25µM*
Cc1nc2ccc(S(=O)(=O)NCC(=O)N3CCN(c4ccccn4)CC3)cc2s1 | 4 | -1% | 10% | -5% | -117%* | 9%
O=C(C[n+]1ccc(CCSc2ccc(F)cc2)cc1)c1ccccc1 | ? | 2% | 32% | nt | i | 18µM*
COc1ccc(/C=C2/SC(=S)N(CCC(=O)O)C2=O)cc1 | 5 | -3% | -29% | ? | i | 14%
O=C1CCCC2=C1C(Cc1ccccc1)C1=C(CCCC1=O)O2 | -4 | 0% | 3% | 3% | -118%* | -16%
CC(C)Nc1nc(Cl)nc(NN(C)c2nc(N(C)C)nc(N(C)C)n2)n1 | 7 | 1% | -2% | -10% | i | 6%
Cc1ccc(NC(=O)/C(=C/c2ccco2)c2ccccc2)c(C)c1 | 0 | 5% | -15% | 3% | -129%* | -9%
SMILES | Menin-MLL FL inh | ASM inhibitor | MLL CXXC-DNA inh | MBNL1-CUG inh | pAkt inh | Menin-MLL TR inh
Cc1ccc(C)c(SCC(=O)OCC(=O)N2CC(C)OC(C)C2)c1 (stereo not drawn) | -1 | -3% | -10% | -7% | i | -12%
CCOC(=O)c1ccc(-n2cc(C(=O)c3cccnc3)nn2)cc1 | 2 | 3% | -14% | -3% | i | 21%
COc1ccc(-n2nc(C(=O)NCC(=O)N3CC(C)CC(C)C3)c3ccccc3c2=O)cc1 (stereo not drawn) | 1 | 0% | -2% | ? | i | -26%
COc1cccc(OCc2nc3ccccc3[nH]2)c1 | 2 | 1% | 4% | 4% | i | -3%[11.7 µM]
CCOC(=O)c1sc2nc(CC(=O)OC)nc(NCc3ccco3)c2c1C | ? | 0% | 5% | 17% | i | 1%
Cc1cc(C)cc(N(CC(=O)NC2CCCCCC2)S(=O)(=O)c2c(C)[nH]c(=O)[nH]c2=O)c1 | 3 | 6% | 30% | -9% | i | nt
COc1ccc(OC)c(-c2csc(NC(=O)C3c4ccccc4Oc4ccccc43)n2)c1 | 7 | -1% | 11% | 11% | i | 14µM*
CCN(CC)S(=O)(=O)c1cc(C(=O)Nc2ccc(Cl)cn2)ccc1C | 1 | -2% | 19% | -1% | -114%* | 21%
CSc1ccc(CNC(=O)C2Cc3cc(S(=O)(=O)N4CCCCC4)ccc3N2C(C)=O)cc1 (stereo not drawn) | nt | -6% | 11% | -1% | i | nt
O=C(CSc1nnc2c3ccccc3c3ccccc3c2n1)Nc1ccccc1F | 5 | -3% | 20% | 4% | i | ?
CCOCC(=O)Nc1ccc(C)c(Cl)c1 | 0 | 2% | 0% | 9% | -129%* | -3%
COc1ccc(C2=Nn3c(nnc3-c3ccccc3OC)SC2)cc1OC | 5 | 0% | -6% | 13% | i | 11µM*
COc1cccc(CNS(=O)(=O)c2ccc(S(=O)(=O)NC3CC3)cc2)c1 | -1 | 11% | 4% | -3% | i | -4%
Cc1ccc(OCC(O)Cn2c(=N)n(CCN3CCCCC3)c3ccccc32)cc1 (stereo not drawn) | 7 | 4% | 22% | -1% | -113%* | -25%
COc1cc(C(c2oc(CO)cc(=O)c2O)c2oc(CO)cc(=O)c2O)cc(OC)c1OC | 0 | 2% | -1% | nt | i | 4%
Cn1nccc1NC(=O)Nc1ccccc1 | 4 | 1% | -11% | ? | i | 1%
O=C(c1ccc2snnc2c1)N1CCSCC1 | -1 | 3% | -1% | 4% | -108%* | -10%
NC(=O)c1cnn2c1NC(c1ccc(F)cc1)CC2C(F)(F)F (stereo not drawn) | -6 | 2% | -2% | 2% | -111%* | -9%
O=C(Oc1cccc2cccnc12)c1ccc(Br)o1 | 4 | 5% | 0% | 7% | i | -5%
CCCC(=O)NCCc1nc2ccccc2n1C | 0 | -1% | -1% | 2% | -124%* | -6%
CCOC(=O)c1nnc(-c2ccccc2)nc1Sc1ccccc1Cl | -3 | -20% | 1% | ? | i | 8%
CCOC(=O)N1CCN(S(=O)(=O)c2ccc(C)c(C)c2)CC1 | -6 | -1% | 3% | -5% | -99%* | 5%
Cc1cccc(N2CCN(CC(=O)Nc3ccccc3[N+](=O)[O-])CC2)c1C | 11 | -10% | 1% | 10% | i | -5%
Cc1c(NC(=O)c2ccco2)c(=O)n(-c2ccccc2)n1C | 2 | 2% | -9% | -4% | i | 17%
